Measured values published in ChEMBL document CHEMBL3433997, “St. Jude Leishmania screening dataset” (2016).
“And” between values parts separate entries of the source, which are not always exact repeats. Identical values can stand only once.

Tests used:
Assay type in all cases: functional
[1] = target: Solute carrier family 2, facilitated glucose transporter member 1 (Homo sapiens) (UniProt P11166); assay: ST_JUDE_LEISH: Cytotoxicity at 2uM final concentration against transgenic Leishmania Mexicana promastigotes LmGLUT1 that are glucose transport deficient and complemented with the human glucose transporter GLUT1. Activity is measured by DNA content using SYBR green in vitro
[2] = target: Hexose transporter 1 (Plasmodium falciparum) (UniProt O97467); assay: ST_JUDE_LEISH: Cytotoxicity at 2uM final concentration against transgenic Leishmania Mexicana promastigotes LmPfHT that are glucose transport deficient and complemented with the Plasmodium falciparum hexose transporter. Activity is measured by DNA content using SYBR green in vitro
[3] = target: Glucose transporter (Leishmania mexicana) (UniProt O61059); assay: ST_JUDE_LEISH: Cytotoxicity at 2uM final concentration against transgenic Leishmania Mexicana promastigotes LmGT2 that are glucose transport deficient and complemented with the L. Mexicana glucose transporter 2. Activity is measured by DNA content using SYBR green in vitro

Chain of Solute carrier family 2, facilitated glucose transporter member 1 (Homo sapiens) (P11166 whole entry): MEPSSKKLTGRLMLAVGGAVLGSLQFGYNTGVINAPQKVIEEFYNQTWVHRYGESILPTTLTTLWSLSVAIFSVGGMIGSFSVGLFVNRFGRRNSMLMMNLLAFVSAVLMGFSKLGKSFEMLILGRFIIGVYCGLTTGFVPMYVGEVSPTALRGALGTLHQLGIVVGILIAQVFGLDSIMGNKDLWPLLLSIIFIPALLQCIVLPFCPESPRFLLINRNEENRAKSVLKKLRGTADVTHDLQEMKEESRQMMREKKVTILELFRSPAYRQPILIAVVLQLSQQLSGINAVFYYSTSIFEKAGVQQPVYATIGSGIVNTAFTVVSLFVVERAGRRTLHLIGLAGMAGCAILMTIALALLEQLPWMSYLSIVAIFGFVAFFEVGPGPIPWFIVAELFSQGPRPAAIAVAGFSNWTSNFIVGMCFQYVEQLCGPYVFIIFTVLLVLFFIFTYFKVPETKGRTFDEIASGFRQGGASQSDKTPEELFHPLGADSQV

| Structure (SMILES) | inhibition [1] | inhibition [2] | inhibition [3] |
| --- | --- | --- | --- |
| Cc1cccc2nc(-c3ccc(-c4ccc(NC(=O)Nc5ccc(Cl)cc5)cc4)cc3)[nH]c12 | -1.7% | 1.17% | -1.04% |
| CC(C)CNC(=O)c1cncc(-c2ccc(CN(C)C3CCN(C)CC3)cc2)c1 | 4.89% | 5.48% | 1.87% |
| CCOc1ccc2c(=NN=Cc3cccc(Cl)c3)cc(C)[nH]c2c1 | 8.03% | 6.27% | 16% |
| COc1cc2c(cc1OC)CN(CCc1ccc(NC(=O)c3cc4cc(OC(F)(F)F)ccc4[nH]3)cc1)CC2 | 3.34% | 3.67% | 1.17% |
| COc1ccc(CNCc2ccc(F)cc2)cc1-c1ccc(OC)c(S(=O)(=O)NCCN2CCCC2)c1 | 5.21% | 6.27% | 4.28% |
| O=C(NCCCCN1CCC(c2c[nH]c3ccc(-c4ccccc4)cc23)CC1)c1ccc(-c2ccccc2)cc1 | 5.96% | 4.21% | 5.24% |
| c1ccc(CN2CCN(CCNc3c4ccccc4nc4ccccc34)CC2)cc1 | 13.5% | 10.9% | 12.9% |
| COc1ccc(C(=O)N[C@@H](CC(C)C)C(=O)N[C@H](/C=N/NC(=O)c2ccccc2)CCc2ccccc2)cc1OCCN1CCOCC1 | -0.43% | 3.34% | 6.8% |
| COc1cc(F)c2nccc([C@@H](O)CN3CCC(NCc4cc5c(cc4F)OCCO5)CC3)c2c1 | 1.5% | 0.69% | -2.93% |
| CN1CCC(C(=O)Nc2cccc(-c3cccc(-c4nc5cc(F)ccc5[nH]4)c3)c2)CC1 | 4.7% | 5.02% | 6.69% |
| N=C(N)NN=CC(=O)Nc1cccc(C(F)(F)F)c1 | 0.23% | 0.15% | -1.62% |
| Cc1[nH]c2cc(F)ccc2c(=O)c1Cc1ccc(Cl)cc1.Cc1[nH]c2cccc(F)c2c(=O)c1Cc1ccc(Cl)cc1 | 23.5% and 29.2% | 37.3% and 55.7% | 14.3% and 15% |
| COc1cc(Cc2cnc(N)nc2N)cc(OCCn2ccccc2=O)c1OC | 2.42% | 2.33% | 1.46% |
| N=C(N)Nc1nc(-c2ccc(NC(=O)Nc3cccc(-c4csc(NC(=N)N)n4)c3)cc2)cs1 | -0.61% | 0% | -0.17% |
| COc1cc(Cc2cnc(N)nc2N)cc(OCCCC(=O)O)c1OC | 2.98% | 1.62% | 1.78% |
| NC(=O)C1CCN(Cc2cccc(-c3cccc(-c4nc5cc(F)ccc5[nH]4)c3)c2)CC1 | -0.94% | 1.68% | 1.45% |
| O=C1COc2ccc3ccccc3c21 | -2.29% | 0.78% | -0.4% |
| CCN(CC)Cc1cc(Nc2ccnc3cc(Cl)ccc23)ccc1O | -1.88% | 2.29% | 4.65% |
| Cc1nc(C)c(-c2ccc(S(=O)(=O)c3ccc(Cl)cc3)cc2)c(O)c1Cl | 9.02% | 5.86% | 7.16% |

| Structure (SMILES) | inhibition [1] | inhibition [2] | inhibition [3] |
| --- | --- | --- | --- |
| CC(C)(C)c1ccc(CN2CCC(CNC(=O)c3cc(-c4ccccc4F)cs3)C2)cc1 (stereo unspecified) | -1.08% | -2.3% | 0.9% |
| c1cc2[nH]c(CCCCc3nc4cc(C5=N[C@H]6CCCC[C@H]6N5)ccc4[nH]3)nc2cc1C1=N[C@H]2CCCC[C@H]2N1 | 10.1% | 9.08% | 8.87% |
| C[C@H](Cc1ccc(CCc2ccc(C[C@@H](C)NC[C@H](O)c3cccc(Cl)c3)cc2)cc1)NC[C@H](O)c1cccc(Cl)c1 | 59.1% | 10.7% | 58.5% |
| Cc1ccc(NC(=O)N2CCC(n3c(-c4ccccc4)nc4cccnc43)CC2)cc1F | 6.53% | 7.11% | 5.43% |
| CC(C)Nc1cc(C(=O)N[C@@H](Cc2ccccc2)[C@H](O)CNCc2cccc(C(F)(F)F)c2)c(F)c(N2CCCCS2(=O)=O)c1 | 7.12% | 6.09% | 7.07% |
| FC(F)(F)c1ccc2[nH]c(-c3ccc(-c4ccc(CNCc5cnn(-c6ccccc6)n5)cc4)s3)nc2c1 | 2.88% | 1.1% | 2.24% |
| O=C(/C=C/c1cccc(C(F)(F)F)c1)NCCCCCN1CCN(C(=O)Nc2ccc(Cl)c(Cl)c2)CC1 | 2.21% | 2.33% | 1.97% |
| Cn1cnc2c(SCc3ccccc3OCc3ccccc3)ncnc21 | 6.91% | 5.44% | 4.68% |
| CCOC(=O)c1ccc(NC(=O)Nc2cccc(-c3cccc(-c4nc5cccc(C)c5[nH]4)c3)c2)cc1 | 2.35% | 3.22% | 1.01% |
| c1ccc(Oc2ccc(Nc3ccnc4cc(-c5csc(CNCCN6CCOCC6)n5)ccc34)cc2)cc1 | -1.32% | 1.23% | -0.68% |
| Cc1cccc2nc(-c3ccc(-c4ccc(CN5CCN(CCC#N)CC5)cc4)cc3)[nH]c12 | 15.7% | 14.1% | 11.8% |
| O=C(Nc1ccccc1O)c1ccc(Oc2cccc(C(=O)Nc3ccccc3O)c2)cc1 | 3.99% | 4.01% | 1.13% |
| c1cc(CN2CCN(c3ccncc3)CC2)cc(-c2cccc(-c3nc4ccccc4[nH]3)c2)c1 | 2.65% | 2.34% | 1.32% |
| N#Cc1ccc(-c2ccc(C(=O)NCCCCN3CCC(c4cn(CCCO)c5ccccc45)CC3)cc2)cc1 | 2% | 1.61% | 1.21% |
| CON=Cc1sc(CNCCCN=c2cc(O)c3ccccc3[nH]2)c(C)c1Br | 4.13% | 4.13% | 3.41% |
| O=C(NCc1cccc(F)c1)Nc1cccc(-c2ccc(-c3nc4cc(C(F)(F)F)ccc4[nH]3)cc2)c1 | 0.26% | 1.57% | 0.07% |
| CN(C)CCNC(=O)N1CCCN(c2ncnc3cc(-c4ccccc4)sc23)CC1 | 8.06% | 5.39% | 6.1% |
| N#Cc1cccc(C(O)CN(Cc2ccccc2)Cc2ccccc2)c1 (stereo unspecified) | 1.37% | 1.53% | 2.04% |
